# A selection: hits, their analogues and other compounds. The true share with any hit is near 4.2%.
# D1 antagonist: Antagonist of Human D 1 Dopamine Receptor: qHTS; D(1A) dopamine receptor (Homo sapiens), P21728; HEK293 TREx D1 cells, calcium flux, dopamine EC80; hits give low values; activity change, negative = inhibition, % at 10 µM; 3.2% of 360,000 active; AID 504652, 2011; in the data active = activity change below about -30%; note: % is set by controls: 0 for no effect and ±100 for the full control effect
# Target sequence (P21728 whole entry, looked up): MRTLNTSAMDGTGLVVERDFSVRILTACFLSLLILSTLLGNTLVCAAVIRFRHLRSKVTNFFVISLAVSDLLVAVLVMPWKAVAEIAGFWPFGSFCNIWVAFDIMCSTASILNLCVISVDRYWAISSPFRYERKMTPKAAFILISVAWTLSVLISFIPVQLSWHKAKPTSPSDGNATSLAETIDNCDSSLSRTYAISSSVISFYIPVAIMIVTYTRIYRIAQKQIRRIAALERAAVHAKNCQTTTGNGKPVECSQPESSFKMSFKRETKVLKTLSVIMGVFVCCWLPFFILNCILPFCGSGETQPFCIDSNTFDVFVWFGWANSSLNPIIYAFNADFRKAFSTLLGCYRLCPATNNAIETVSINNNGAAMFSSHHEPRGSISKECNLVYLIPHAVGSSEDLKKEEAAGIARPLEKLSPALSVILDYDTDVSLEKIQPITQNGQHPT
#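 Compound effects on dopamine-evoked calcium signalling were measured in tetracycline-induced HEK293 Trex D1 cells. Dopamine at EC80 followed a 180 s compound pre-read, and fluorescence was tracked kinetically for 180 s more.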
# TRPV1 ag: HTS Assay for Compounds that Act as Agonists of the Vanilloid Receptor 1; TRPV1-expressing cells, Fluo-8 calcium influx, agonist mode; activation, % at 8.33 µM; 0.19% of 320,000 active; AID 540275, 2011; in the data active = activation above about 80%; inconclusive = between about 30% and that limit; note: 0% is about no effect
#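 TRPV1-expressing cells were cultured overnight at 35.5C and loaded with Fluo-8 calcium dye for 40 to 90 min at room temperature. After a 10 s baseline, compound was added and calcium influx was read kinetically for 3 min (ex 480/em 520 nm).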
# TRPV1 potentiator: HTS Assay for Compounds that Act as Potentiators of the Vanilloid Receptor 1; Transient receptor potential cation channel subfamily V member 1 (Homo sapiens), Q8NER1; TRPV1-expressing cells, Fluo-8 calcium influx, capsaicin EC20 potentiation; potentiation, % at 8.33 µM; 0.02% of 320,000 active; AID 540277, 2011; in the data active = potentiation above about 80%; inconclusive = between about 30% and that limit; note: 0% is about no effect
#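 Cells expressing TRPV1 were dye-loaded with Fluo-8 and read kinetically: 10 s baseline, 3 min after compound (agonist portion), then 2 min after EC20 capsaicin (allosteric enhancer portion). Calcium-bound dye fluorescence at 480/520 nm.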
# D1 PAM: Potentiators of Human D1 Dopamine Receptor: qHTS; HEK293 TREx D1 cells, calcium flux, dopamine EC20 potentiation; potentiation, % at 10 µM; D(1A) dopamine receptor (Homo sapiens), P21728; 0.036% of 360,000 active; in the data active = potentiation above about 30%; note: 0% is about no effect
# D1 agonist: Allosteric Agonists of the Human D1 Dopamine Receptor: qHTS | D(1A) dopamine receptor (Homo sapiens), P21728 | HEK293 T-REx D1 cells, calcium flux, agonist mode | activation, % at 2 µM | 1% of 360,000 active | AID 504660, 2011; in the data active = activation above about 30%; note: 0% is about no effect
#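 Inducible HEK293 T-REx D1 cells, force-coupled to calcium signalling, were plated at 4000 cells/well with tetracycline and held overnight at 30 C. After no-wash calcium dye loading, compound-evoked calcium rise over 180 s flagged agonists.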
# An asterisk follows results filed as active; ? = inconclusive; · = no result shown; ! = not active in a repeat.
SMILES,D1 antagonist,TRPV1 ag,TRPV1 potentiator,D1 PAM,D1 agonist
COc1ccc(NC(=O)Nc2cc(C)ccc2OC)cc1,-32.1*,-10.7,?,-6.5,1.0
COc1ccc(CC(=O)NCC(=O)NCc2cc(=O)n(C)c(=O)n2C)cc1,30.7,3.4,6.6,7.8,0.2
O=C(CS(=O)CC(=O)N(CC(=O)NC1CCCC1)c1ccccc1F)Nc1ccc(F)cc1 (stereo not given),-35.2*,0.7,3.4,0.9,0.0
CCOc1ccc(CC(=O)C2C(=O)CC(C)(C)CC2=O)cc1OCC,6.1,0.4,26.9,6.5,3.2
COc1ccc(CNC(=O)C2=CC(c3ccc(C)cc3)=NS(=O)(=O)N2C)cc1,-33.9*,?,19.2,-19.0,-0.9
Cn1c(-c2ccc(F)cc2)cnc1NCc1ccccc1,-8.8,3.6,-22.0,-14.7,0.4
Cc1ccc(C(=O)Nc2ccc(S(=O)(=O)N3CCCC3)cc2)cc1,0.9,84.6*,-40.4,1.5,0.6
CC1=C(C(=O)Nc2ccc(C)cc2C)C(c2ccccc2F)n2nc(SCC(=O)c3ccc(C)cc3)nc2N1 (stereo not given),4.8,·,·,-1.6,1.5
O=c1c2cc3c(cc2[nH]c(=S)n1C1CCN(Cc2ccccc2)CC1)OCO3,-31.8*,0.6,-2.3,-9.2,3.0
O=C(O)CP(=O)(O)O,-37.9*,-2.0,2.1,-2.2,-0.2
CCOC(=O)C1CCN(C(=O)CN2C(=O)c3ccccc3S2(=O)=O)CC1,0.9,-6.6,0.9,-2.2,3.9
CCC(C)NC(=O)c1ccccc1NC(=O)c1ccc(CSc2ccccc2)cc1 (stereo not given),-3.9,7.7,8.8,-3.5,35.9*
Cc1cc(C)c2oc(-c3cc(NC(=O)Cc4ccccc4)ccc3Cl)nc2c1,-10.1,·,·,-0.8,8.2
CC(COc1ccccc1)N1CCC(CO)(CCc2ccccc2)CC1 (stereo not given),8.8,13.4,-3.4,-6.2,35.1*
COc1ccc(/C=C(\C#N)C(=O)NCCc2ccccc2)cc1OCc1ccccc1,-26.4,-8.6,18.3,-2.9,33.5*
N/C(=N\OC(=O)c1cc(Cl)ccc1Cl)c1cccnc1,-57.3*,-4.0,-2.4,-12.7,0.9
CC(=O)N1CCc2cc(S(=O)(=O)NC(Cc3ccccc3)C(=O)NCc3ccccc3)ccc21 (stereo not given),13.2,·,·,-1.2,4.0
O=S(=O)(c1c(F)cccc1F)N1CCN(S(=O)(=O)c2c(F)cccc2F)CC1,-30.5*,·,·,0.3,0.9
O=C(CSc1nnc(CNc2ccc(F)cc2)o1)OC1CCCCC1,-30.8*,14.3,5.7,0.3,1.8
Cc1ccccc1Nc1sc(C(=O)c2ccc3c(c2)OCO3)c(N)c1S(=O)(=O)c1ccccc1,0.0,·,·,1.6,5.6
COc1cccc(Cn2c(CNS(=O)(=O)c3ccc4c(c3)CCCC4)nc3cccnc32)c1,9.9,·,·,0.7,0.8
CC1CCN(S(=O)(=O)N2CCC(C(=O)NCc3ccc4c(c3)OCO4)CC2)CC1,-5.4,15.3,-5.0,-7.5,0.6
Clc1ccc2oc(-c3cccnc3)nc2c1,-37.1*,5.6,-0.1,-2.4,5.9
O=C(NCC1CCCO1)c1c(O)c2cccc3c2n(c1=O)CCC3 (stereo not given),-52.9*,-4.1,-36.5,0.2,0.4
Cc1nn(C(C)C(=O)NCC2CCCO2)c(=O)c2cc3occc3n12 (stereo not given),-32.9*,-2.7,14.0,-8.8,0.2
SMILES,D1 antagonist,TRPV1 ag,TRPV1 potentiator,D1 PAM,D1 agonist
CCOC(=O)C1CCN(S(=O)(=O)c2cc(-c3onc(C)c3C)ccc2C)CC1,-36.1*,·,·,-4.0,2.3
Cc1cc2oc(C(=O)Nc3ccc(S(=O)(=O)N(C)Cc4ccccc4)cc3)cc(=O)c2cc1C,1.1,·,·,5.1,1.0
CC(C)(C)OC(=O)Cc1nnc(-c2nc3ccccc3[nH]2)s1,1.5,·,·,24.1,6.7
Cc1ccc(-n2c(SCC(=O)Nc3c(C)cccc3C)nc(O)c(C)c2=O)cc1,-7.7,·,·,2.9,-1.1
Cc1cccc(-c2noc(CCC(=O)Nc3ccc(C(N)=O)cc3)n2)c1,-5.0,80.8*,3.7,0.6,7.6
COC(=O)c1ccc(CNC(=O)COC(=O)CCC2CCCC2)cc1,21.2,84.0*,-27.1,2.4,1.9
CN(CC(=O)Nc1ccc(OC(F)(F)F)cc1)C(=O)c1ccc(N2CCCC2=O)cc1,-31.9*,-0.8,-8.5,-6.8,10.3
Fc1ccc(NCc2nnc(SCc3ccccc3)o2)cc1,3.3,17.3,-10.3,-1.5,0.2
O=C(NCc1ccccc1)c1ccc(Cn2c(=O)c3cccn3c3cccnc32)cc1,9.6,·,·,-2.2,2.9
COc1ccc(-c2nc(N3CCN(S(=O)(=O)c4ccc(C)cc4)CC3)c3ccccc3n2)cc1,2.9,·,·,-3.3,3.8
CCOC(CNC(=O)c1ccc(N2CCc3ccccc32)c([N+](=O)[O-])c1)OCC,-37.0*,2.8,16.0,-9.1,12.0
CCN(CC)c1nc2c(c(=O)[nH]c(=O)n2C)n1CCOc1ccccc1,4.7,-1.9,25.0,35.0*,6.8
COc1ccc(-c2noc(CCC(=O)NCCCN3CCN(c4ccccc4F)CC3)n2)cc1,-56.4*,6.0,-2.7,-16.9,31.5*
CCOC(=O)C1CCN(C(=O)CN2c3ccc(CC)cc3-c3ccccc3S2(=O)=O)CC1,-32.5*,·,·,-1.4,6.4
Clc1ccccc1Cn1nnc2c(NCCN3CCOCC3)ncnc21,5.8,13.6,-4.9,-0.2,-1.0
COc1ccc(CNC(=O)CSCc2cnn(-c3ccccc3)c2-n2cccc2)cc1OC,-33.6*,·,·,-4.1,43.3*
O=C(Nc1ccc(Cl)c(Cl)c1)N1CCC(c2ccccc2)C1 (stereo not given),-42.7*,·,·,-5.8,12.5
Cc1ccc(N(C)S(=O)(=O)c2ccc(-c3coc(C)n3)cc2)cc1,-38.6*,·,·,-5.5,0.4
C=C(C)Cn1c(SCC(=O)N/N=C/c2ccccc2)nc2ccccc2c1=O,-5.3,13.9,-8.6,0.1,6.6
Cc1cccc(C(=O)NCC(=O)N2CCN(S(=O)(=O)/C=C/c3ccccc3)CC2)c1,-42.8*,0.7,6.1,-4.0,0.4
Cc1cc(Nc2ccc(Cl)cc2)n2cnnc2n1,4.2,·,·,-0.8,2.7
Cc1ccc(NC(=O)c2oc3ccc(S(=O)(=O)N4CCC5(CC4)OCCO5)cc3c2C)cc1C,-32.2*!,0.9,8.7,-3.1,-2.3
O=C(Nc1cccc(Cl)c1)C1CCN(c2nc3ccccc3nc2C(F)(F)F)CC1,0.4,·,·,0.7,7.4
CCCCN(CC)CCNC(=O)Cn1c(=O)c2cccn2c2cccnc21,-12.6,·,·,-3.8,1.6
Cc1cc(F)ccc1-n1nnc(C(N)=O)c1C,8.7,·,·,-0.1,0.4
COc1ccc(OC)c(Nc2c3ccccc3nc3ccccc23)c1,-54.2*,0.5,-4.1,-13.3,10.5

# Screening results as filed in PubChem.
